# Measured values published in article PMC4336329 (PLoS ONE, 2015).
# Hit rate of the full screen: of about 310,000 compounds, about 14,000 (4.5%) showed an effect of 50% or more. The effect is printed as a negative number. Many of the other results were omitted from the sample, so strong results are more common in it than they were.
# Target: human ether-à-go-go-related gene (hERG) potassium channel (human, UniProt Q12809)
# Assay: primary screen, population patch clamp on CHO cells stably expressing hERG; higher = less effect of the substance
# 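Also: peak tail current of the secondary pulse compared with the same well before compound.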
# Chain of human ether-à-go-go-related gene (hERG) potassium channel (Q12809 whole entry, looked up): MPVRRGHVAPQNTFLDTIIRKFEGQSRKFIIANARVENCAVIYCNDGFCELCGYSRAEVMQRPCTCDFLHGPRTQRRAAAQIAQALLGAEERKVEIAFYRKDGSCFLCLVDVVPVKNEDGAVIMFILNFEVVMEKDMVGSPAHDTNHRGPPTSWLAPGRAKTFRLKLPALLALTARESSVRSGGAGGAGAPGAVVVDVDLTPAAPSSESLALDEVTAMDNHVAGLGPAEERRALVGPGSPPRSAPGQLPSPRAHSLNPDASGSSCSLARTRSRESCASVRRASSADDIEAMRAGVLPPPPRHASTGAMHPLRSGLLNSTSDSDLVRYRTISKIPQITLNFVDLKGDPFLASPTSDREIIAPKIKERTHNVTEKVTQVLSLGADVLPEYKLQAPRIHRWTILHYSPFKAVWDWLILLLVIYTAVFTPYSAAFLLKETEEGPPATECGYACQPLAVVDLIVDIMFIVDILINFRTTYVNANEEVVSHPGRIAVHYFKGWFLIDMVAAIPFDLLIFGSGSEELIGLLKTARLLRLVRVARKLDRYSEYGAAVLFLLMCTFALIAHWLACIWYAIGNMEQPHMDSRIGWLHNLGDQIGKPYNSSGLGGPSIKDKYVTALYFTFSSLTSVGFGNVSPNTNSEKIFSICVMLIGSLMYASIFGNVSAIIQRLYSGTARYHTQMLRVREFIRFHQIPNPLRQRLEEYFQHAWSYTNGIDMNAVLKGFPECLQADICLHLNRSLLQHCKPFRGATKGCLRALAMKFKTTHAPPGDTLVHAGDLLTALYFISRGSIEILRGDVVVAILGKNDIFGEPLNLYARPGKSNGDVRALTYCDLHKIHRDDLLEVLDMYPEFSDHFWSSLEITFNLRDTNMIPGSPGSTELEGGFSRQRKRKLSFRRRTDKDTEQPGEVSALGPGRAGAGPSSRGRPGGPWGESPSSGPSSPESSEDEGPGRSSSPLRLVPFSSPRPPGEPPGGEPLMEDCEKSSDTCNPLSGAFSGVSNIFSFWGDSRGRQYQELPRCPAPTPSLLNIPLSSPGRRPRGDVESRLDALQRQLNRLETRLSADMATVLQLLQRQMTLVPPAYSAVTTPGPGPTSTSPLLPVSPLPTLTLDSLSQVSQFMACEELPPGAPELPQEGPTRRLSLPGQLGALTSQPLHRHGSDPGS
row,Compound,"hERG current change (%, negative = inhibition) at 10uM [%]"
1,COc1ccc2[nH]c3c(=O)n(Cc4ccncc4)cnc3c2c1,-11
2,O=C1c2ccccc2C(=O)N1CCCCN(C(=O)c1ccc(Cl)s1)c1ccc(Cl)cc1,8.41
3,CCOc1cc(CNCCCN2CCOCC2)cc(Br)c1OCc1ccccc1Cl.Cl,-64.9
4,CCOC(=O)c1cccc(NC(=O)c2cc(C)nn2-c2ccccc2)c1,-50.5
5,Cn1c(OCc2ccc3c(c2)OCO3)nc2c1c(=O)n(Cc1cccc(Cl)c1)c(=O)n2C,-0.643
6,O=C(c1cc(COc2c(F)cccc2F)on1)N1CCC(c2ccccc2F)C1 (stereo not shown),20.4
7,CC1CN(c2ccc([N+](=O)[O-])cc2C(=O)N2CCOCC2)CC(C)N1 (stereo not shown),-9.17
8,O=C(NCCN1CCN(C(=O)c2cccc([N+](=O)[O-])c2)CC1)C(=O)NCc1ccc(Cl)cc1,-50.1
9,C[n+]1c(-c2ccccc2)cc(-c2ccc(O)cc2)cc1-c1ccccc1.[O-][Cl+3]([O-])([O-])[O-],-61.4
10,CC(C)Oc1ccc(S(=O)(=O)N2CCOCC2)cc1NC(=O)C1CCCCC1,-19.6
11,Cc1cc2cc(CNC(=O)Cc3ccc([N+](=O)[O-])cc3)ccc2[nH]1,-50.7
12,COc1ccc(OCCCN2CCc3ccccc3C2)cc1.Cl,-47.5
13,Cn1cccc1Cc1nnc(SCC(=O)NCC2CCCO2)n1CCc1ccccc1 (stereo not shown),-10.8
14,CCOc1ccc(C(=O)C[n+]2ccc(C(=O)NCc3ccccc3)cc2)cc1.[Br-],-36
15,CC1(C)Cc2c(cnn2-c2ccccc2)C(NC(=O)c2ccoc2)C1 (stereo not shown),-93.4
16,COc1ccc(Cn2nnnc2C(c2ccc(C)cc2)N2CCN(C3CCCC3)CC2)cc1.Cl (stereo not shown),-63.8
17,CCn1c(=O)c(C(=O)CN2CCN(S(=O)(=O)c3ccccc3)CC2)c(N)n(Cc2ccccc2)c1=O,-14.6
18,Cc1ccc(S(=O)(=O)NC2CC3CCC2C3)cc1 (stereo not shown),-1.07
19,COc1ccc(CN2CCN(c3ccccc3F)CC2)cc1O,-66.5
20,COc1cccc(N2CCN(C(=O)CCC(=O)N3CCOc4ccc(C)cc43)CC2)c1,-30.3
21,CCN(C(=O)c1cc2c(=O)[nH]c3ccc(C)cc3c2s1)c1cccc(C)c1,-0.235
22,CCN(CC)c1ccc(NC(=O)Nc2cccc3ccccc23)cc1,7.7
23,COc1ccc(CCN2C(=O)CC(N3CCN(S(=O)(=O)c4ccccc4)CC3)C2=O)cc1OC (stereo not shown),-5.73
24,COc1ccc(C)cc1NC(=O)c1ccc(S(=O)(=O)N2CCOCC2)cc1,2.48
25,O=C(COC(=O)c1ccccc1[N+](=O)[O-])NNC(=O)c1cccs1,-15.7
26,Cc1ccc(NS(=O)(=O)c2ccc(C(=O)N3CC(C)OC(C)C3)cc2)cc1 (stereo not shown),14.2
27,COc1ccc(/C=C/c2cc(C(F)(F)F)on2)cc1,16.4
28,O=C(O)c1ccc(Oc2ccccc2)o1,23.2

row,Compound,"hERG current change (%, negative = inhibition) at 10uM [%]"
1,COc1ccc2oc(=O)c(/C(C)=N/Nc3ccccc3)cc2c1,-2.36
2,COc1ccccc1OCC(=O)N1CCCC(N2CCN(c3ccc(F)cc3)CC2)C1 (stereo not shown),-52.9
3,COc1ccccc1N(C(=O)CCl)c1cn(C(C)=O)c2ccccc12,-10.6
4,O=C(NCc1ccc2c(c1)OCO2)c1ccc(COc2cc(Cl)ccc2Cl)o1,11.7
5,CCOc1ccc(N=C2Sc3nc4ccc(C)cc4cc3CN2CCOC)cc1,41.4
6,O=C(NCCCN1CCCCC1)c1ccc(CS(=O)c2ccc(F)cc2)o1 (stereo not shown),-0.35
7,CC1CCN(c2oc(-c3ccco3)nc2S(=O)(=O)c2ccccc2)CC1,-6.14
8,CC(C)CNc1nnnc2c1sc1nc(N3CCOCC3)c3c(c12)CC(C)(C)SC3,-20.8
9,COc1ccc(S(=O)(=O)Nc2ccccc2C)cc1,0.614
10,O=C(CSc1nnc(-c2ccccc2)o1)c1nnc(-c2ccccc2)o1,20.1
11,Cc1ccc(CN2CCC(n3nccc3NC(=O)C3CCOC3)CC2)cc1C (stereo not shown),-20.5
12,O=C(CCS(=O)(=O)c1ccc(F)cc1)N1CCN(c2ccccc2)CC1,-23.2
13,CCCCc1nnc(NC(=O)CSc2nc(O)c(-c3ccccc3)c(=O)[nH]2)s1,1.48
14,CC12CCC(=O)N1C(C(=O)N1CCN(S(=O)(=O)c3ccccc3F)CC1)CS2 (stereo not shown),-30.1
15,CCN(CC)CCCN(Cc1cc2cc(OC)ccc2[nH]c1=O)C(=O)Nc1ccccc1,-55.3
16,CCOC(=O)c1c(NC(=O)CSc2ncccn2)sc2c1CC(C)(C)NC2(C)C,-55.9
17,Cc1ccccc1CN1CCc2cc([N+](=O)[O-])ccc21,19.1
18,COC(=O)c1sccc1-c1ccc(C(N)=O)o1,7.97
19,CN(C)C(=O)N1CCC(C(=O)N2CCCC(C(=O)c3cccc4ccccc34)C2)CC1 (stereo not shown),-33.8
20,CCOC(=O)c1ccc2c(c1)n(CCCS(=O)(=O)[O-])c(/C=C/c1ccc(Cl)cc1)[n+]2CC,-23.1
21,O=C(NCCCN1CCOCC1)c1sc2cc(Cl)ccc2c1Cl,-69.6
22,COc1ccc(NC(=O)c2csc3c2CCCCC3)c(OC)c1,-6.93
23,CN1CCN(c2cc([N+](=O)[O-])ccc2Cl)CC1,-23.3
24,Cc1ccc(-n2nc3c(c2NC(=O)c2ccco2)CS(=O)(=O)C3)cc1,-25.7
25,COc1cc(C2CC(=O)N3CN(Cc4ccco4)CSC3=C2C#N)ccc1OCc1ccccc1 (stereo not shown),15.1
26,Clc1ccc(-c2nnc3sc(Cc4cccs4)nn23)cc1,4.77
27,Oc1ccc(-c2sc(Nc3ccccc3)n[n+]2-c2ccc(F)cc2)cc1.[Cl-],-1.63
